# Data as given in PubChem BioAssay AID1159580 (chemical genetic matrix, 2015).
# Among all 5,500 compounds or so, about 2,000 (36%) were called active. About 18% were inconclusive and are not listed. The list shows a part of the results. Unmarked numbers belong to inactive results. Cut-off read from the data, not from the text of the source: active = normalized growth mostly below about 0.91 (no sharp cut-off); inconclusive = no clear call, values can overlap the other calls; inactive = mostly above about 0.92.
# Assay: chemical genetic growth profiling, strain panel (AID 1159580);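 note: tested at 20 µM; growth read once vehicle control cultures reached saturation at 30 °C; 1 = growth at the plate median or of vehicle wells; lower values mean less growth of the strain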
# Conditions: S. cerevisiae deletion strains, growth OD
# [1] = locus YAL040C, strain CLN3, hits give low values
# [2] = locus YCL061C, strain MRC1 (second series), hits give low values
# [3] = locus YDR363W, strain ESC2, hits give low values
# [4] = locus YER002W, strain NOP16, hits give low values
# [5] = locus YGR229C, strain SMI1, hits give low values
# [6] = locus YNL175C, strain NOP13, hits give low values
# [7] = locus YNL197C, strain WHI3, hits give low values
# [8] = locus YNL224C, strain SQS1, hits give low values
# [9] = locus YNL322C, strain KRE1, hits give low values
# [10] = locus YOR083W, strain WHI5 (second series), hits give low values
# [11] = locus YPL055C, strain LGE1, hits give low values
# [12] = locus YPL241C, strain CIN2, hits give low values
# [13] = locus YAL013W, strain DEP1, hits give low values
# [14] = locus YGR078C, strain PAC10, hits give low values
# [15] = locus YJR075W, strain HOC1, hits give low values
# [16] = locus YMR263W, strain SAP30, hits give low values
# [17] = locus YNL153C, strain GIM3, hits give low values
# [18] = locus YDL101C, strain DUN1, hits give low values
# [19] = locus YHR030C, strain SLT2, hits give low values
smiles,measurement,setting,value
COc1ccccc1N1CCN(CCN(C(=O)c2ccc(I)cc2)c2ccccn2)CC1,normalized growth,[1],0.976
same,normalized growth,[2],0.988
same,normalized growth,[3],0.943
same,normalized growth,[4],1.01
same,normalized growth,[5],0.984
same,normalized growth,[6],0.983
same,normalized growth,[7],0.996
same,normalized growth,[8],0.987
same,normalized growth,[9],0.977
same,normalized growth,[10],0.997
same,normalized growth,[11],0.964
same,normalized growth,[12],0.995
COc1ccccc1N1CCN(CCCCN2C(=O)c3ccccc3C2=O)CC1,normalized growth,[13],1
same,normalized growth,[1],0.99
same,normalized growth,[2],0.995
same,normalized growth,[3],0.963
same,normalized growth,[4],1.01
same,normalized growth,[14],0.985
same,normalized growth,[5],1.02
same,normalized growth,[15],0.993
same,normalized growth,[16],1
same,normalized growth,[17],0.99
same,normalized growth,[6],0.979
same,normalized growth,[7],0.981
same,normalized growth,[8],1
same,normalized growth,[10],0.985
same,normalized growth,[11],0.971
same,normalized growth,[12],1
N#Cc1nccnc1N1CCN(C(=O)Nc2cc(Cl)cc(Cl)c2)CC1,normalized growth,"locus YAR019C, strain CDC15, hits give low values",0.963
same,normalized growth,"locus YBL105C, strain PKC1, hits give low values",0.972
same,normalized growth,"locus YBR135W, strain CKS1, hits give low values",0.947
same,normalized growth,"locus YBR136W, strain MEC1, hits give low values",0.972
same,normalized growth,"locus YBR160W, strain CDC28, hits give low values",0.965
same,normalized growth,"locus YDL017W, strain CDC7, hits give low values",0.969
same,normalized growth,"locus YDL028C, strain MPS1, hits give low values",0.965
same,normalized growth,[18],0.975
same,normalized growth,"locus YDL108W, strain KIN28, hits give low values",0.968
same,normalized growth,"locus YDL132W, strain cdc53, hits give low values",0.967
same,normalized growth,"locus YDL214C, strain PRR2, hits give low values",0.955
same,normalized growth,"locus YDR052C, strain DBF4, hits give low values",0.969
same,normalized growth,"locus YDR054C, strain cdc34, hits give low values",0.952
same,normalized growth,"locus YDR226W, strain ADK1, hits give low values",0.965
same,normalized growth,"locus YDR477W, strain SNF1, hits give low values",0.923
same,normalized growth,"locus YER123W, strain YCK3, hits give low values",0.946
same,normalized growth,"locus YER133W, strain GLC7, hits give low values",0.967
same,normalized growth,"locus YFL009W, strain cdc4, hits give low values",0.951
same,normalized growth,"locus YFL029C, strain CAK1, hits give low values",0.958
same,normalized growth,"locus YFR003C, strain YPI1, hits give low values",0.972
same,normalized growth,"locus YFR019W, strain FAB1, hits give low values",0.947
same,normalized growth,"locus YFR028C, strain CDC14, hits give low values",0.966
same,normalized growth,"locus YGR040W, strain KSS1, hits give low values",0.946
same,normalized growth,"locus YGR052W, strain FMP48, hits give low values",1.05
same,normalized growth,"locus YGR092W, strain DBF2, hits give low values",0.896
same,normalized growth,[19],0.714 (active)
same,normalized growth,"locus YHR079C, strain IRE1, hits give low values",0.739
same,normalized growth,"locus YHR082C, strain KSP1, hits give low values",0.964
same,normalized growth,"locus YHR205W, strain SCH9, hits give low values",0.946
same,normalized growth,"locus YIL147C, strain SLN1, hits give low values",0.966
same,normalized growth,"locus YJL095W, strain BCK1, hits give low values",0.824
same,normalized growth,"locus YJL128C, strain PBS2, hits give low values",0.954
same,normalized growth,"locus YJL157C, strain FAR1, hits give low values",0.925
same,normalized growth,"locus YJR016C, strain ILV3, hits give low values",0.952
same,normalized growth,"locus YJR066W, strain TOR1 (second series), hits give low values",0.934
same,normalized growth,"locus YJR066W, strain TOR1, hits give low values",0.891
same,normalized growth,"locus YKL048C, strain ELM1, hits give low values",0.959
same,normalized growth,"locus YKL067W, strain YNK1, hits give low values",0.959
same,normalized growth,"locus YKL101W, strain HSL1, hits give low values",0.938
same,normalized growth,"locus YKL193C, strain SDS22, hits give low values",0.961
same,normalized growth,"locus YKL203C, strain TOR2, hits give low values",0.985
same,normalized growth,"locus YLR113W, strain HOG1, hits give low values",0.892
same,normalized growth,"locus YLR133W, strain CKI1, hits give low values",0.942
same,normalized growth,"locus YLR403W, strain SFP1, hits give low values",0.949
same,normalized growth,"locus YML070W, strain DAK1, hits give low values",0.94
same,normalized growth,"locus YMR001C, strain CDC5, hits give low values",0.968
same,normalized growth,"locus YMR205C, strain PFK2 (second series), hits give low values",0.947
same,normalized growth,"locus YMR277W, strain FCP1, hits give low values",0.97
same,normalized growth,"locus YNL006W, strain LST8, hits give low values",0.961
same,normalized growth,"locus YNL020C, strain ARK1, hits give low values",0.934
same,normalized growth,"locus YNL161W, strain CBK1, hits give low values",0.961
same,normalized growth,"locus YNL183C, strain NPR1, hits give low values",0.952
same,normalized growth,"locus YNL207W, strain RIO2, hits give low values",0.971
same,normalized growth,"locus YNL222W, strain SSU72, hits give low values",0.967
same,normalized growth,"locus YNL307C, strain MCK1 (second series), hits give low values",0.941
same,normalized growth,"locus YOL078W, strain AVO1, hits give low values",0.961
same,normalized growth,"locus YOL136C, strain PFK27, hits give low values",0.924
same,normalized growth,"locus YOR061W, strain CKA2, hits give low values",0.931
same,normalized growth,"locus YOR119C, strain RIO1, hits give low values",1.02
same,normalized growth,"locus YOR231W, strain MKK1, hits give low values",0.883
same,normalized growth,"locus YOR329C, strain SCD5, hits give low values",0.971
same,normalized growth,"locus YPL031C, strain PHO85, hits give low values",0.9
same,normalized growth,"locus YPL153C, strain RAD53, hits give low values",0.906
same,normalized growth,"locus YPL204W, strain HRR25, hits give low values",0.915
same,normalized growth,"locus YPL209C, strain IPL1, hits give low values",0.974
same,normalized growth,"locus YPL256C, strain CLN2, hits give low values",0.922
same,normalized growth,"locus YPR025C, strain CCL1, hits give low values",0.959
same,normalized growth,"locus YPR106W, strain ISR1, hits give low values",0.986
same,normalized growth,"locus YPR111W, strain DBF20, hits give low values",0.958
same,normalized growth,"strain NNK1, hits give low values",0.973
same,normalized growth,"strain TSCII, hits give low values",0.953
O=C(Nc1ccc(Cl)cc1)N1CCN(c2ncccc2C(F)(F)F)CC1,normalized growth,[13],0.996
same,normalized growth,"locus YBR229C, strain ROT2, hits give low values",0.979
same,normalized growth,[18],0.956
same,normalized growth,"locus YDL134C, strain PPH21, hits give low values",0.955
same,normalized growth,"locus YDR150W, strain NUM1, hits give low values",0.978
same,normalized growth,"locus YEL061C, strain CIN8, hits give low values",0.976
same,normalized growth,[14],0.939
same,normalized growth,[19],0.713
same,normalized growth,"locus YHR087W, strain rtc3, hits give low values",0.939
same,normalized growth,"locus YJR043C, strain POL32, hits give low values",0.97
same,normalized growth,[15],0.908
same,normalized growth,"locus YLR039C, strain RIC1, hits give low values",1.04
same,normalized growth,"locus YLR058C, strain SHM2 (second series), hits give low values",0.968
same,normalized growth,"locus YLR085C, strain ARP6, hits give low values",0.944
same,normalized growth,"locus YLR262C, strain YPT6, hits give low values",0.978
same,normalized growth,"locus YML094W, strain GIM5, hits give low values",0.957
same,normalized growth,"locus YMR219W, strain ESC1, hits give low values",0.976
same,normalized growth,[16],0.969
same,normalized growth,"locus YMR307W, strain GAS1, hits give low values",0.805
same,normalized growth,[17],0.946
same,normalized growth,"locus YNL298W, strain CLA4 (second series), hits give low values",0.893
same,normalized growth,[9],0.988
same,normalized growth,"locus YNR030W, strain Alg12, hits give low values",0.956
same,normalized growth,"locus YOL006C, strain TOP1, hits give low values",0.782
same,normalized growth,[11],0.943
same,normalized growth,[12],0.92
same,normalized growth,"locus YPR135W, strain CTF4, hits give low values",1.04
